# Measurements as given in PubChem BioAssay (Tox21).
# A number with no mark means an inactive call. Results filed as inconclusive are left out. Entries that show only a call come without a potency. Active and inactive are the calls of the source. Unless noted, calls follow the shape of the full dose curve.
# Assays:
# [1] = biological target: Acetylcholinesterase (Homo sapiens) (UniProt P22303); experiment: Acetylcholinesterase (AChE) small molecule antagonists: enzyme-based qHTS assay (AID 1347397); conditions: Potency: AChE enzyme activity inhibition; outcome: AChE enzyme activity inhibition; also: nearly all actives have a fitted effect of over 55% in size; also: potency is read from the fitted curve at half-maximal effect
# Acetylcholinesterase (Homo sapiens), sequence (P22303 whole entry, looked up): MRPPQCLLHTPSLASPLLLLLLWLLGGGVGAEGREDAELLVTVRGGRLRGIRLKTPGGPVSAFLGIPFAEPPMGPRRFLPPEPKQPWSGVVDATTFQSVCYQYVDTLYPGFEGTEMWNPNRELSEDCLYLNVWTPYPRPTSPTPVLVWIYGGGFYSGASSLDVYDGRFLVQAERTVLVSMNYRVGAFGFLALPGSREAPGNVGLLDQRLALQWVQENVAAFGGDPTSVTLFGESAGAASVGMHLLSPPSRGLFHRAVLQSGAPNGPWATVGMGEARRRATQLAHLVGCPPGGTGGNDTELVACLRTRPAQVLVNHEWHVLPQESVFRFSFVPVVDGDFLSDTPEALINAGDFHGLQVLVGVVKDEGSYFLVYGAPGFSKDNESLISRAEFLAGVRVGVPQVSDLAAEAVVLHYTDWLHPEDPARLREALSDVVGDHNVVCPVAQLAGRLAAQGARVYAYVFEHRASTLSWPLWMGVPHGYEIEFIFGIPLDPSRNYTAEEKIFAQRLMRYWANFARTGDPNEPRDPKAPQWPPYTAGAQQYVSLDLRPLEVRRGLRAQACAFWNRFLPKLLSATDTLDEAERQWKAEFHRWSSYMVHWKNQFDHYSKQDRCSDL
# Summary of the method: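 Colorimetric DTNB readout of acetylthiocholine hydrolysis, 10 min at room temperature, after 30 min room-temperature exposure of 50 mU/mL recombinant human enzyme to compound; DMSO vehicle control.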
# [2] = biological target: Acetylcholinesterase (Homo sapiens) (UniProt P22303); experiment: Acetylcholinesterase (AChE) small molecule antagonists: fluorescence cell-based qHTS assay (AID 1347398); conditions: Potency: AChE activity; outcome: AChE activity; also: nearly all actives have a fitted effect of over 50% in size; also: potency is read from the fitted curve at half-maximal effect
# Summary of the method: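 Cellular AChE activity read as thiocholine from acetylthiocholine hydrolysis, detected by Thiolite Green fluorescence at 490/520 nm after 40 min at room temperature. Compounds were pre-incubated 30 min at 37 C on adherent SH-SY5Y cells.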
# [3] = biological target: Acetylcholinesterase (Homo sapiens) (UniProt P22303); experiment: Acetylcholinesterase (AChE) small molecule antagonists: enzyme-based qHTS assay with human liver microsomes (AID 1347399); conditions: Potency: qHTS inhibition; outcome: qHTS inhibition; also: nearly all actives have a fitted effect of over 60% in size
# Summary of the method: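 Recombinant human AChE (50 mU/mL in the enzyme mix) and human liver microsomes (0.25 mg/mL final) were preincubated with compound and NADPH (0.25 mg/mL final) for 30 min at 37 C. Acetylthiocholine/DTNB was then added; thiocholine was read colorimetrically after 10 min at room temperature.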
# [4] = qHTS assay for small molecule agonists of the p53 signaling pathway (AID 651631); also: nearly all actives have a fitted effect of over 15% in size
# Summary of the method: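 p53RE-bla HCT-116 cells; compounds 16 h, 37 °C; LiveBLAzer B/G FRET substrate 2 h RT; fluorescence intensity read-out, qHTS format.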
# Aromatase (Homo sapiens) = Aromatase (Homo sapiens) (UniProt P11511); experiment: qHTS assay to identify aromatase inhibitors (AID 743083; active = well fitted inhibition curve with a large enough effect in the repeat runs; also: series mostly up to about 70 µM; nearly all actives have a fitted effect of over 55% in size)
# Aromatase (Homo sapiens), sequence (P11511 whole entry, looked up): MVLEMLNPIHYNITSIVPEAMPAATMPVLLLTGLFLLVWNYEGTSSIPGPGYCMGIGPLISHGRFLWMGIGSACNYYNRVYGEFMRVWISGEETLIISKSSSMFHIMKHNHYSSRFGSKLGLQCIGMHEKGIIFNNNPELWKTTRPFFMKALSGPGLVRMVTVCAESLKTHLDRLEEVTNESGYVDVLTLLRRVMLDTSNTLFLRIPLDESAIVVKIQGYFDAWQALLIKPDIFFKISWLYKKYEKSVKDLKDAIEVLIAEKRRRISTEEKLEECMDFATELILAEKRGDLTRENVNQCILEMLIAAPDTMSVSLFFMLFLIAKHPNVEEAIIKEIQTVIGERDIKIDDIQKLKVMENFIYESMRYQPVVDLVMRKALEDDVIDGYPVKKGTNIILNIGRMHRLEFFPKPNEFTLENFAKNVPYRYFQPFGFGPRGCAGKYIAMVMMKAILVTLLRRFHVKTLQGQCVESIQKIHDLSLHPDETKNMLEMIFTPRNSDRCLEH
# [5] = qHTS assay for small molecule activators of the heat shock response signaling pathway (AID 743210; active = well fitted activation curve with a large enough effect in the signal ratio in the repeat runs, with a control signal flat, not every such curve was filed as active; the % refers to the signal ratio; also: series mostly up to about 63 µM)
# Summary of the method: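 Compound exposure lasted 5 h at 37 C in HeLa cells carrying a heat-shock-element-driven beta-lactamase reporter. Read-out: fluorescence intensity after 2.5 h room-temperature loading with LiveBLAzer B/G FRET substrate.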
structure (smiles),measurement,setting,value
Nc1cccnc1N,Potency,[1],inactive
same,Potency,[2],inactive
same,Potency,[3],inactive
Cc1ccc2sc3cccc(C)c3c2c1,Potency,[1],inactive
same,Potency,[2],inactive
same,Potency,[3],inactive
Cc1ccc(NC(N)=O)cc1,Potency,[1],inactive
same,Potency,[2],inactive
same,Potency,[3],inactive
O=c1[nH]cnc2ccccc12,Potency,[1],inactive
same,Potency,[2],inactive
same,Potency,[3],inactive
O=C(OCC(COC(=O)c1cccnc1)(COC(=O)c1cccnc1)COC(=O)c1cccnc1)c1cccnc1,Potency,[1],inactive
same,Potency,[2],inactive
same,Potency,[3],inactive
CC1CCN(CCCC(=O)c2ccc(F)cc2)CC1,Potency,[1],inactive
same,Potency,[2],inactive
same,Potency,[3],inactive
C=CC(=O)O,Potency,[1],inactive
same,Potency,[2],inactive
same,Potency,[3],inactive
Cc1oncc1C(=O)Nc1ccc(C(F)(F)F)cc1,Potency,[1],inactive
same,Potency,[2],inactive
same,Potency,[3],inactive
CC[C@H]1CC[C@H](NCc2cc3c(cc2OC)[C@H]2C[C@H]2C(=O)N3C)[C@H](c2ccccc2)N1,Potency,[1],inactive
same,Potency,[2],35.6 µM (active)
same,Potency,[3],inactive
COc1ncnc(NS(=O)(=O)c2ccc(N)cc2)c1OC,Potency,[1],inactive
same,Potency,[2],inactive
same,Potency,[3],inactive
CCCc1ccc(N)cc1,Potency,[1],inactive
same,Potency,[2],inactive
same,Potency,[3],inactive
CCCCCCCC[P+](CCCCCCCC)(CCCCCCCC)CCCCCCCC,Potency,[1],22.3 µM (active)
same,Potency,[2],62.9 µM (active)
same,Potency,[3],inactive
NCCCCCCNCCCCCCN,Potency,[1],inactive
same,Potency,[2],39.3 µM (active)
same,Potency,[3],inactive
Cc1[nH]cnc1-c1ccc(Cl)cc1,Potency,[1],inactive
same,Potency,[2],inactive
same,Potency,[3],inactive
CC(=O)Oc1ccc(C(c2ccc(OC(C)=O)cc2)c2ccccn2)cc1,Potency,[1],inactive
same,Potency,[2],inactive
same,Potency,[3],inactive
Cc1nc2n(c(=O)c1CCN1CCC(c3noc4cc(F)ccc34)CC1)CCC[C@H]2O,"activity change, negative = inhibition",[1],-5.56% [at 23.6 µM]
same,"activity change, negative = inhibition",[2],-17.1% [at 23.8 µM]
same,"activity change, negative = inhibition",[3],-2.77% [at 23.6 µM]
NC(N)=NN=C(/C=C/c1ccc([N+](=O)[O-])o1)/C=C/c1ccc([N+](=O)[O-])o1,Potency,[1],inactive
same,Potency,[2],inactive
same,Potency,[3],inactive
CC[N+](CC)(CC)CCOc1ccc(/C=C/c2ccccc2)cc1,Potency,[1],inactive
same,Potency,[2],34.7 µM (active)
same,Potency,[3],inactive
CCCCCCCC/C=C\CCCCCCCCO,Potency,[1],inactive
same,Potency,[2],inactive
same,Potency,[3],inactive
CCC(CN)=C(c1ccccc1)c1ccccc1,Potency,[1],inactive
same,Potency,[2],inactive
same,Potency,[3],inactive
CS(=O)(=O)c1ccc([C@@H](C[C@H]2CCC(=O)C2)C(=O)Nc2cnccn2)cc1Cl,Potency,[1],inactive
same,Potency,[2],inactive
same,Potency,[3],inactive
NC1(c2ccc(-c3nc4ccn5c(=O)[nH]nc5c4cc3-c3ccccc3)cc2)CCC1,Potency,[1],inactive
same,Potency,[3],inactive
CCCCN(CCCC)CCCOC(=O)c1ccc(N)cc1,Potency,[1],inactive
same,Potency,[3],inactive
COc1cc2ncnc(Nc3ccc(F)c(Cl)c3)c2cc1OCCCN1CCOCC1,Potency,[1],inactive
same,Potency,[3],inactive
CC(C)C[C@@H]1[C@H](c2ccccc2)OC(=O)N1CCCN1CCCCCC1,Potency,[1],inactive
same,Potency,[3],inactive
CCOC(=O)C1CC(=O)C(=C(O)C2CC2)C(=O)C1 (stereo unspecified),Potency,[1],inactive
same,Potency,[3],inactive
N#C/C(=C1\SCC(c2ccccc2Cl)S1)n1ccnc1 (stereo unspecified),Potency,[1],inactive
same,Potency,[3],inactive
NC(=O)C(c1ccccc1)(c1ccccc1)[C@@H]1CCN(CCc2ccc3c(c2)CCO3)C1,Potency,[1],inactive
same,Potency,[3],inactive
CCNS(=O)(=O)c1ccc(C)cc1,Potency,[1],inactive
same,Potency,[2],inactive
same,Potency,[3],inactive
Cc1cc(O)ccc1N,Potency,[1],inactive
same,Potency,[3],inactive
c1ccc2c(CC3=NCCN3)cccc2c1,Potency,[1],inactive
same,Potency,[3],inactive
Cc1ccc(O)c([C@H](CCN(C(C)C)C(C)C)c2ccccc2)c1,Potency,[1],inactive
same,Potency,[3],inactive
CCC(C)CCCC(C)(C)O (stereo unspecified),Potency,[1],inactive
same,Potency,[2],inactive
same,Potency,[3],inactive
O=[N+]([O-])c1cc(Cl)c(Cl)c(Cl)c1Cl,Potency,[1],inactive
same,Potency,[2],inactive
same,Potency,[3],inactive
O=C1CC[C@H](C(=O)N2CCCCC2)N1,Potency,[1],inactive
same,Potency,[2],inactive
same,Potency,[3],inactive
CCC(C)NC(N)=O (stereo unspecified),Potency,[1],inactive
same,Potency,[2],inactive
same,Potency,[3],inactive
C=CCCCCCCCCCCC,"activity change, negative = inhibition",[1],0.273% [at 10.5 µM]
same,"activity change, negative = inhibition",[2],5.55% [at 10.5 µM]
same,"activity change, negative = inhibition",[3],0.324% [at 10.5 µM]
C/C=C1/C(=O)C[C@H]2[C@@H]3CCC4=CC(=O)CC[C@]4(C)[C@H]3CC[C@]12C,Potency,[1],inactive
same,Potency,[3],inactive
CC(C)CCCC(C)NCCC(C)C (stereo unspecified),Potency,[1],inactive
same,Potency,[2],inactive
same,Potency,[3],inactive
NS(=O)(=O)c1cc2c(cc1C(F)(F)F)NCNS2(=O)=O,Potency,[1],inactive
same,Potency,[3],inactive
S=C([S-])NCCNC(=S)[S-].[Mn+2],Potency,[1],inactive
same,Potency,[2],39.9 µM (active)
same,Potency,[3],inactive
C=CC(=O)OCC[N+](C)(C)C,Potency,[1],inactive
same,Potency,[3],inactive
NC(N)=N/N=C/c1c(Cl)cccc1Cl,Potency,[1],inactive
same,Potency,[3],inactive
CC(=O)CC(C)C,Potency,[4],inactive
same,Potency,Aromatase (Homo sapiens),inactive
same,outcome,[5],inactive
same,Potency,[1],inactive
same,Potency,[2],inactive
same,Potency,[3],inactive
COc1cc2nc(N3CCN(C(=O)c4ccco4)CC3)nc(N)c2cc1OC,"activity change, negative = inhibition",[1],-11.6% [at 23.6 µM]
same,"activity change, negative = inhibition",[2],-22.9% [at 23.8 µM]
same,"activity change, negative = inhibition",[3],-0.588% [at 23.6 µM]
Cc1cc(-c2ccc(N=Nc3cc(S(=O)(=O)O)c4ccccc4c3N)c(C)c2)ccc1N=Nc1cc(S(=O)(=O)O)c2ccccc2c1N,Potency,[1],inactive
same,Potency,[3],inactive
